Experimental data published in PubChem BioAssay AID1159580 (chemical genetic matrix, 2015).
Screen size: about 5,500 compounds; about 2,000 (36%) were called active. Another 18% or so got no clear call; they are omitted. Rule as the data show it: active = normalized growth mostly below about 0.91 (no sharp cut-off); inconclusive = no clear call, values can overlap the other calls; inactive = mostly above about 0.92. This is one part of the list.

Assay: chemical genetic growth profiling, strain panel (AID 1159580);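 also: tested at 20 µM; growth read once vehicle control cultures reached saturation at 30 °C; 1 = growth at the plate median or of vehicle wells; lower values mean less growth of the strain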
Details: S. cerevisiae deletion strains, growth OD

Measured: normalized growth

CC(=O)NC(CCC(=O)O)C(=O)O (stereo not drawn)
inactive: locus YAL013W, strain DEP1, active compounds read low 0.985 | locus YBR229C, strain ROT2, active compounds read low 0.966 | locus YCL061C, strain MRC1, active compounds read low 0.984 | locus YDL101C, strain DUN1, active compounds read low 0.96 | locus YDR150W, strain NUM1, active compounds read low 0.974 | locus YEL061C, strain CIN8, active compounds read low 0.975 | locus YGR078C, strain PAC10, active compounds read low 0.983 | locus YHR030C, strain SLT2, active compounds read low 0.973 | locus YJR043C, strain POL32, active compounds read low 0.976 | locus YJR075W, strain HOC1, active compounds read low 0.99 | locus YKL190W, strain CNB1, active compounds read low 0.99 | locus YLR039C, strain RIC1, active compounds read low 0.978 | locus YLR058C, strain SHM2 (second series), active compounds read low 0.981 | locus YLR085C, strain ARP6, active compounds read low 0.975 | locus YLR262C, strain YPT6, active compounds read low 1.01 | locus YML094W, strain GIM5, active compounds read low 0.981 | locus YMR219W, strain ESC1, active compounds read low 0.975 | locus YMR263W, strain SAP30, active compounds read low 0.987 | locus YMR307W, strain GAS1, active compounds read low 1.1 | locus YNL153C, strain GIM3, active compounds read low 0.978 | locus YNL298W, strain CLA4 (second series), active compounds read low 0.984 | locus YNL322C, strain KRE1, active compounds read low 0.984 | locus YNR030W, strain Alg12, active compounds read low 1.02 | locus YOL006C, strain TOP1, active compounds read low 0.964 | locus YPL055C, strain LGE1, active compounds read low 1.03 | locus YPL241C, strain CIN2, active compounds read low 0.973 | locus YPR135W, strain CTF4, active compounds read low 0.969
active: locus YHR087W, strain rtc3, active compounds read low 1.13 [resistant]
